The values below come from PubChem BioAssay (NCATS).

Values joined by “and” are separate entries in the source; they are usually repeats but may differ in a detail not shown here. Equal values may be shown once. Inconclusive results are not listed. Where a structure was tested more than once in an assay, its records may differ in their call. Unmarked numbers belong to inactive results. Active and inactive are the calls of the source. The call rests on the fitted dose curve; in most records, active means well fitted inhibition curve with a large enough effect; inconclusive means small, poorly fitted or top-dose-only effect; inactive means flat fitted curve, though single readings scatter.
On the % scale 0 is the no-effect control and ±100 the full control effect; potency means the concentration at half of the fitted maximal effect.

The assay has as its system HEK293. In words: Cytotoxic Profiling of Annotated Libraries Using Quantitative High-Throughput Screening (AID 1296008). Further: nearly all actives have a fitted effect of over 60% in size. The settings on record: Five cell lines viability, CellTiter-Glo ATP luminescence, 48-72 h; max response: active compounds read low. The text has this:
Cell-based phenotypic screening is a commonly used approach to discover biological pathways, novel drug targets, chemical probes and high-quality hit-to-lead molecules. Many hits identified from high-throughput screening campaign are ruled out through a series of follow-up potency, selectivity/specificity, and cytotoxicity assays. Prioritization of molecules with little or no cytotoxicity for a more in-depth downstream evaluation influence the future direction of projects, so cytotoxicity profiling of the screening libraries at early stage is essential for increasing the likelihood of candidate success. […] For the annotated library, we also examined the primary targets and mechanistic pathways regularly associated with cell death. To our knowledge, this is the first study to use high-throughput screening to profile large libraries for cytotoxicity assessment in both normal and cancer cell lines. In summary, the results generated here constitutes a valuable resource for the scientific community and provides insight on identifying cytotoxic compounds with particular mechanisms of action, and prioritizing compounds with suitable cytotoxicity profile for further evaluation.
A pintool (Kalypsys) was used to transfer 23 nL of compound solution to the 1536-well assay plates. After 48 or 72 hr incubation at 37 degree Celsius, 5% CO2 and 95% humidity, 2.5 uL of CellTiter-Glo (Promega) was dispensed into each well using a dispenser (Aspect Automation, St. Paul, MN) with solenoid valves (Lee Valves, Westbrook CT). Plates were left at room temperature for 10 min before imaging the ATP-coupled luminescence using a ViewLux microplate imager (PerkinElmer, Waltham, MA).
As to `CCOc1ccccc1OCCNC(C)Cc1ccc(OC)c(S(N)(=O)=O)c1` (stereo not given), the max response was -25.2%.

Take `COCCOc1ccc2c(c1)ncn2-c1ccc2cccc(N3CCC(N)CC3)c2n1`: the Potency is 11.8 µM (active). `COc1ccc(CC2SC(=O)NC2=O)cc1C(=O)NCc1ccc(C(F)(F)F)cc1` (stereo not given): the max response was -1.55%. Take `COc1cccc2c(NCc3ccccc3)nc(-n3c(N)nc4ccccc43)nc12`: the Potency was 7.43 µM (active) and 11.6 µM (active). As for `O=C(O)C1(Cc2cccc(Nc3nccs3)n2)CCC(Oc2cccc(Cl)c2F)CC1` (stereo not given), the Potency was 2.64 µM (active) and 1.3 µM (active). For the molecule `C=CC(=O)Nc1cccc(Oc2nc(Nc3ccc(N4CCN(C)CC4)cc3OC)ncc2Cl)c1`, the max response is -27.8%. Turning to `CN[C@H]1CCc2cc(OC)c(OC)c(OC)c2-c2ccc(OC)c(=O)cc21`, the Potency was 0.0015 µM (active). On to `COc1cc2c(cc1-c1c(C)noc1C)ncc1[nH]c(=O)n([C@H](C)c3ccccn3)c12`, for which the Potency is 5.26 µM (active) and 4.11 µM (active). `CNC(=O)CN1CCC(Oc2cc3c(Nc4cccc(Cl)c4F)ncnc3cc2OC)CC1`: the max response was 1% and -0.0643%. As to `CC(O)C1C(=O)N2C(C(=O)O)=C(SC3CNC(C(=O)N(C)C)C3)C(C)C12` (stereo not given), the max response is -5.51% and 0.11%. For the molecule `Cc1c(C)n(Cc2ccc(-c3ccccc3C(=O)O)cc2)c2ccc(C(=O)N[C@@H](C)c3ccc([N+](=O)[O-])cc3)cc12`, the max response was -2.51% and the molecule was called inactive.

Consider `Cc1coc2c1C(=O)C(=O)c1c-2ccc2c1CCCC2(C)C`, for which the Potency is 9.2 µM (active).

Turning to `Nc1nc(Nc2ccc(S(N)(=O)=O)cc2)nn1C(=O)c1c(F)cccc1F`, the Potency was 5.9 µM (active) and 2.59 µM (active).

On to `O=c1[nH]c(=O)n(C2CCCO2)cc1F` (stereo not given), for which the max response was -0.0583%. `C[C@@H](Oc1cc(-n2cnc3ccc(CN4CCN(C)CC4)cc32)sc1C(N)=O)c1ccccc1C(F)(F)F`: the Potency is 0.0332 µM (active).

Consider `NCC(=O)Nc1ccc(-n2nc(C(F)(F)F)cc2-c2ccc3c(ccc4ccccc43)c2)cc1`, for which the Potency was 166 nM (active) and 1.46 µM (active). Regarding `Clc1cccc(-c2nnnn2Cc2cccnc2)c1Cl`, the max response is -0.348% and the Potency is 26.4 µM (active). Turning to `Cc1ccc(C(N)=O)cc1Nc1nccc(-c2cn(C(C)C)c3cnccc23)n1`, the Potency was 6.51 µM (active). On to `O=C(NCCS(=O)(=O)c1ccc(C(F)(F)F)cn1)c1ccc(Cl)cc1`, for which the max response was -5.18%. Regarding `N#CCNC(=O)c1ccc(-c2ccnc(Nc3ccc(N4CCOCC4)cc3)n2)cc1`, the Potency is 18.7 µM (active) and 23.1 µM (active). For `CCN(CC)CCCCNc1ncc2cc(-c3cc(OC)cc(OC)c3)c(NC(=O)NC(C)(C)C)nc2n1`, the Potency was 4.18 µM (active). For the molecule `Cc1ccc(S(=O)(=O)Nc2cc(Cl)ccc2C(=O)Nc2nc(-c3ccccc3)cs2)cc1`, the Potency was 11.8 µM (active). For the molecule `COC(=O)Nc1nc2ccc(C(=O)c3ccc(F)cc3)cc2[nH]1`, the Potency is 590 nM (active) and 820 nM (active). On the same count and under the same terms, in the case of `CCn1cc(-c2ccnc3[nH]c(-c4cccc(CN(C)C)c4)cc23)c(-c2ccc(NC(=O)N(C)C)cc2)n1` it was 11.8 µM (active).

As to `Cc1cc(C(=O)N2CCN(c3cccc(Cl)c3)CC2)n(-c2ccccc2)n1`, the Potency was 526 nM (active) and 1.46 µM (active).

Consider `COc1cc(OC2CCN(C)CC2)ccc1Nc1ncc2c(n1)n(C1CCCC1)c(=O)n2C`, for which the Potency was 3.72 µM (active). With `Cc1c(Cn2c(C)nc3c(C(=O)O)cc(N4CCOCC4)cc32)cccc1C(F)(F)F`, the max response is -8.46% and the molecule was called inactive. As to `O=C(C=Cc1c(C(=O)O)[nH]c2cc(Cl)cc(Cl)c12)Nc1ccccc1`, the call was inactive. On to `C=CC(=O)Nc1cc2c(Nc3ccc(F)c(Cl)c3)ncnc2cc1OCCCN1CCOCC1`, for which the Potency is 7.5 µM (active). For the molecule `COc1cc2c(Oc3ccc(-c4cnc(Nc5ccc(F)cc5)n(C)c4=O)cc3F)ccnc2cc1OCCCN1CCOCC1`, the Potency is 4.69 µM (active).

Turning to `Cc1nc2ccc(CN(C)c3ccc(C(=O)N[C@@H](CCC(=O)O)C(=O)O)s3)cc2c(=O)[nH]1`, the Potency is 0.0473 µM (active). On the same count and under the same terms, the same measure for `C[C@@H](Oc1cc(-c2cnn(C3CCNCC3)c2)cnc1N)c1c(Cl)ccc(F)c1Cl`: 4.18 µM (active) and 4.11 µM (active) and 5.8 µM (active). For the molecule `CNC(=O)c1nn(C)c2c1C(C)(C)Cc1cnc(Nc3ccc(N4CCN(C)CC4)cc3)nc1-2`, the Potency is 1.16 µM (active). In the case of `CNC(=O)c1ccccc1Nc1nc(Nc2ccc(N3CCOCC3)cc2OC)ncc1Cl`, the Potency is 3.32 µM (active). For `CCn1nnc2c(N3CCOCC3)nc(-c3ccc(NC(=O)Nc4ccc(C(=O)N5CCN(C)CC5)cc4)cc3)nc21`, the Potency was 0.206 µM (active). In the case of `Clc1cccc(-n2nnnc2NCc2ccccc2Oc2ccccn2)c1Cl`, the max response was -13.7% and -15.5%. On to `O=C(O)[C@H](Cc1c[nH]c2ccccc12)N1C(=O)c2ccccc2C1=O`, for which the call was inactive.
